Experimental findings from PubChem BioAssay (Tox21) are described below.

Molecules are shown by their SMILES. Records with an inconclusive call do not appear. The source holds several records for some structures; these can differ, active in one and inactive in another. Active and inactive are the calls of the source. Calls follow the shape of the dose curve; as a rule, active = well fitted curve in the direction sought with a large enough effect in the repeat runs; inconclusive = weak or mixed curves; inactive = no such curve, though single readings can be large; an effect the other way counts as inactive or inconclusive.

Experiment [1] is described as follows: qHTS RealTime-Glo MT Cell Viability Assay in HepG2 cells - 8 hour (AID 1224873). Also: nearly all actives have a fitted effect of over 55% in size. The method in brief: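 HepG2 cells mixed with RealTime-Glo MT reagents (NanoLuc plus cell-permeant prosubstrate) were seeded at 600 cells/well, incubated 5 h at 37 C/5% CO2, then pinned with compounds in DMSO; nonlytic luminescence tracked viability during 40 h treatment.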
Experiment [2] is described as follows: A CellTox Green Cytotoxicity Assay to monitor cytotoxicity in HEK293 cells - 24 hour (AID 1224875). Also: nearly all actives have a fitted effect of over 45% in size. Also: potency is read from the fitted curve at half-maximal effect. The method in brief: (§1)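 Read-out: fluorescence of a cell-impermeant cyanine dye staining DNA of dead cells, proportional to cytotoxicity. HEK293, 600 cells/well with reagent, compound (23 nL DMSO) added after 5 h; reads at 0, 8, 16, 24, 32, 40 h.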
A short description of experiment [3]: A CellTox Green Cytotoxicity Assay to monitor cytotoxicity in HepG2 cells - 16 hour (AID 1224876). Also: nearly all actives have a fitted effect of over 45% in size. The method in brief: (§2)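 HepG2, 600 cells/well premixed w/ CellTox Green; 5 h settle, 37 C/5% CO2; pintool cpd add (DMSO); 37 C, 40 h; fluorescence read at 0, 8, 16, 24, 32, 40 h.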
Experiment [4] can be described thus: qHTS RealTime-Glo MT Cell Viability Assay in HepG2 cells - 32 hour (AID 1224877). Also: nearly all actives have a fitted effect of over 55% in size. The method in brief: (§3)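 Tox21 10K library screened in qHTS format on HepG2 cells carrying RealTime-Glo reagents. Compounds were added after a 5 h preincubation, and the luminescent signal from continuous culture was measured repeatedly during 40 h treatment.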
The nature of experiment [5]: A CellTox Green Cytotoxicity Assay to monitor cytotoxicity in HepG2 cells - 24 hour (AID 1224878). Also: nearly all actives have a fitted effect of over 45% in size. Also: potency is read from the fitted curve at half-maximal effect. The gist of the method:
as §2

Experiment [6] can be described thus: A CellTox Green Cytotoxicity Assay to monitor cytotoxicity in HepG2 cells - 40 hour (AID 1224879). Also: nearly all actives have a fitted effect of over 40% in size. Also: potency is read from the fitted curve at half-maximal effect. The method in brief:
as §2

Experiment [7] in a line: qHTS RealTime-Glo MT Cell Viability Assay in HEK293 cells - 0 hour (AID 1224880). Also: top concentration of the series differs between compounds; nearly all actives have a fitted effect of over 45% in size. The method in brief: (§4)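 Luminescence readout at each listed time point; HEK293, 600 cells/well, RealTime-Glo MT reagent added with cells; compounds pinned (23 nL in DMSO) after 5 h at 37 C; continuous culture at 37 C.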
Experiment [8] in a line: A CellTox Green Cytotoxicity Assay to monitor cytotoxicity in HEK293 cells - 32 hour (AID 1224881). Also: nearly all actives have a fitted effect of over 40% in size. Also: potency is read from the fitted curve at half-maximal effect. The method in brief: as §1
A short description of experiment [9]: A CellTox Green Cytotoxicity Assay to monitor cytotoxicity in HepG2 cells - 0 hour (AID 1224882). Also: nearly all actives have a fitted effect of over 35% in size. The method in brief:
as §2

Experiment [10] can be described thus: A CellTox Green Cytotoxicity Assay to monitor cytotoxicity in HepG2 cells - 32 hour (AID 1224883). Also: nearly all actives have a fitted effect of over 50% in size. Also: potency is read from the fitted curve at half-maximal effect. The method in brief:
as §2

Experiment [11] can be described thus: A CellTox Green Cytotoxicity Assay to monitor cytotoxicity in HEK293 cells - 8 hour (AID 1224884). Also: nearly all actives have a fitted effect of over 35% in size. The gist of the method:
as §1

Experiment [12] in a line: qHTS RealTime-Glo MT Cell Viability Assay in HepG2 cells - 16 hour (AID 1224885). Also: nearly all actives have a fitted effect of over 50% in size. The gist of the method: as §3
On the technique in general: qHTS replaces the single test concentration by a dilution series.

Experiment [13] in a line: qHTS RealTime-Glo MT Cell Viability Assay in HEK293 cells - 24 hour (AID 1224886). Also: top concentration of the series differs between compounds; nearly all actives have a fitted effect of over 50% in size. The gist of the method: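 Luminescence generated by NanoLuc from substrate produced by living HEK293 cells served as the viability signal. Each value reflects the reading at its stated time point during continuous 40 h compound exposure at 37 C.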
Experiment [14] can be described thus: qHTS RealTime-Glo MT Cell Viability Assay in HEK293 cells - 8 hour (AID 1224887). Also: top concentration of the series differs between compounds; nearly all actives have a fitted effect of over 50% in size. The method in brief: as §4
Experiment [15] can be described thus: A CellTox Green Cytotoxicity Assay to monitor cytotoxicity in HEK293 cells - 16 hour (AID 1224888). Also: nearly all actives have a fitted effect of over 35% in size. Also: potency is read from the fitted curve at half-maximal effect. The gist of the method: as §1
Experiment [16] can be described thus: qHTS RealTime-Glo MT Cell Viability Assay in HepG2 cells - 0 hour (AID 1224889). Also: nearly all actives have a fitted effect of over 50% in size. The gist of the method:
as §3

A short description of experiment [17]: A CellTox Green Cytotoxicity Assay to monitor cytotoxicity in HepG2 cells - 8 hour (AID 1224890). Also: nearly all actives have a fitted effect of over 45% in size. The gist of the method:
as §2

The nature of experiment [18]: qHTS assay to identify small molecule antagonists of the estrogen receptor alpha (ER-alpha) signaling pathway using the BG1 cell line in the presence of 0.1 nM 17-beta-estradiol - cell viability counter screen (AID 1259241). Also: nearly all actives have a fitted effect of over 40% in size. The method in brief: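 CellTiter-Fluor read (30 min, 37C) on ER-alpha/ERE-luc VM7Luc4E2 cells; 22 hr compound treatment; agonist 0.1 nM E2 final; same-well multiplex.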

As to `Cc1oc(-c2ccccc2)nc1CCC(=O)c1ccc(CC2SC(=O)NC2=O)cc1` (centres undefined), the Potency result in experiment [1], in [2], in [3], in experiment [4], in experiment [5] and in [6] was “inactive” each time. In addition, the Potency entry in [7], in [8], in [9], in experiment [10], in experiment [11] and in experiment [12] was “inactive” throughout. For the same compound, the Potency entry in experiment [13], in experiment [14], in [15], in [16], in experiment [17] and in experiment [18] was “inactive” each time.

Take `C/C(=C(/OCCOc1ccc(Cl)cc1)c1ccc(Cl)cc1Cl)n1ccnc1`: the Potency entry in [1], in experiment [2], in experiment [3], in [4], in [5] and in experiment [6] was “inactive” in each case. Also, the Potency result in [7], in experiment [8], in experiment [9], in experiment [10], in experiment [11] and in experiment [12] was “inactive” throughout. Moreover, the Potency entry in experiment [15], in experiment [16], in experiment [17] and in [18] was “inactive” each time.

`Cc1nc(-c2ccc3c(c2)CCN(CCC2CCC(NC(=O)/C=C/c4ccc(F)cc4)CC2)CC3)no1` (centres undefined): the Potency entry in experiment [1], in experiment [2], in [3], in [4], in experiment [5] and in experiment [7] was “inactive” in each case. Also, the Potency entry in experiment [9], in experiment [10], in experiment [11], in experiment [12], in [15] and in experiment [16] was “inactive” each time. In addition, in experiment [17], the Potency result is “inactive”.

Take `CCCCN1C(=O)[C@@H]([C@H](O)C2CCCCC2)NC(=O)C12CCN(Cc1ccc(Oc3ccc(C(=O)O)cc3)cc1)CC2`: the Potency entry in [1], in experiment [2], in experiment [3], in experiment [4], in experiment [5] and in experiment [6] was “inactive” each time. The Potency result in experiment [7], in experiment [8], in experiment [9], in experiment [10], in [11] and in experiment [12] was “inactive” in each case. For the same compound, the Potency entry in experiment [13], in experiment [15], in experiment [16], in experiment [17] and in experiment [18] was “inactive” throughout.

Turning to `Nc1nc2ccccc2n1Cc1ccc(F)cc1`, the Potency entry in experiment [1], in experiment [2], in experiment [3], in experiment [4], in experiment [8] and in experiment [9] was “inactive” each time. The Potency entry in experiment [11], in [12], in experiment [14], in experiment [15] and in [17] was “inactive” throughout. Also, the Potency in [6] and in experiment [10] was 23.9 µM (active) in each case.

With `O=[N+]([O-])c1cc([N+](=O)[O-])c2ccc(S(=O)(=O)O)cc2c1O`, the Potency result in experiment [1], in experiment [2], in experiment [3], in experiment [4], in experiment [5] and in experiment [6] was “inactive” each time. For the same compound, the Potency result in experiment [7], in [8], in [9], in [10], in [11] and in [12] was “inactive” throughout. For the same compound, the Potency result in [13], in experiment [14], in [15], in experiment [16] and in experiment [17] was “inactive” in each case.

Turning to `Cc1[nH]nc2c1N=C(c1ccccc1Cl)c1cc([N+](=O)[O-])ccc1N2`, the Potency result in experiment [1], in experiment [2], in experiment [3], in experiment [4], in experiment [5] and in experiment [6] was “inactive” in each case. The Potency entry in experiment [7], in experiment [8], in experiment [9], in experiment [10], in [11] and in experiment [12] was “inactive” each time. The Potency result in experiment [14], in [15] and in [17] was “inactive” in each case.

Turning to `O=C(Nc1cccc([N+](=O)[O-])c1)c1cc2ccccc2cc1O`, the Potency result in experiment [1], in [2], in experiment [3], in experiment [4], in [5] and in [6] was “inactive” in each case. Also, the Potency entry in [7], in experiment [8], in experiment [9], in experiment [10], in experiment [12] and in experiment [14] was “inactive” throughout. Besides, the Potency result in experiment [15], in experiment [17] and in experiment [18] was “inactive” in each case.

As for `CCC(Cl)C(Cl)C(Cl)CC(Cl)C(Cl)C(C)Cl` (centres undefined), the Potency entry in [1], in experiment [2], in experiment [3], in experiment [4], in [5] and in experiment [6] was “inactive” throughout. Also, the Potency result in experiment [7], in experiment [8], in experiment [9], in [11], in experiment [12] and in [13] was “inactive” each time. For the same compound, the Potency entry in [15], in experiment [16], in experiment [17] and in [18] was “inactive” each time.

As to `CCCCC(CC)COP(=O)(O)OCC(CC)CCCC` (centres undefined), the Potency result in [1], in experiment [3], in experiment [4], in experiment [7], in experiment [9] and in experiment [11] was “inactive” throughout. For the same compound, the Potency entry in experiment [12], in experiment [14], in experiment [16], in [17] and in experiment [18] was “inactive” throughout. Also, the Potency in experiment [2] was 43.6 µM (active); in experiment [5], 49.1 µM (active) and inactive; in experiment [6], 54.9 µM (active); in experiment [8] it was 43.6 µM (active); in experiment [15], 38.9 µM (active).

In the case of `CC(=O)SC[C@@H](Cc1ccccc1)C(=O)NCC(=O)OCc1ccccc1`, the Potency result in [1], in experiment [2], in experiment [3], in experiment [4], in [5] and in [6] was “inactive” each time. The Potency entry in experiment [7], in [8], in experiment [9], in experiment [10], in [11] and in experiment [12] was “inactive” in each case. Moreover, the Potency result in [13], in experiment [14], in [15], in experiment [16], in experiment [17] and in experiment [18] was “inactive” throughout.
